According to PubChem BioAssay (Tox21):
“And” between values parts separate entries of the source, which are not always exact repeats. Equal values may be shown once. Records with an inconclusive call do not appear. The source made the active and inactive calls. Unless noted, the call rests on the fitted dose curve; in most records, active means well fitted curve in the direction sought with a large enough effect in the repeat runs; inconclusive means weak or mixed curves; inactive means no such curve, though single readings can be large; an effect the other way counts as inactive or inconclusive.

Columns and labels:
[1] = qHTS assay to identify small molecule antagonists of the estrogen receptor alpha (ER-alpha) signaling pathway using the BG1 cell line in the presence of 0.1 nM 17-beta-estradiol - cell viability counter screen (AID 1259241); further: nearly all actives have a fitted effect of over 40% in size
Outline: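 Following 5 days in phenol red-free medium with charcoal-stripped serum, VM7Luc4E2 cells received test compounds alongside 0.1 nM 17beta-estradiol (final) at 37C for 22 hr. Live cells were then quantified via protease-substrate fluorescence.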

[2] = qHTS assay to identify small molecule antagonists of the androgen receptor (AR) signaling pathway using the MDA cell line in the presence of 0.5 nM R1881 - cell viability counter screen (AID 1259242); further: nearly all actives have a fitted effect of over 45% in size
Outline: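 Live-cell protease fluorescence, CellTiter-Fluor, 30 min at 37C. Cells: MDA-kb2, 3,000/well, preincubated 5 hr. Compounds plus 0.5 nM R1881 final, 16 hr, 37C, 0% CO2.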

[3] = qHTS assay to identify small molecule HDAC inhibitors (AID 1259364); further: potency means the concentration at half of the fitted maximal effect;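 further: wild-type HCT-116 cells with endogenous class I/II HDAC activity; nearly all actives have a fitted effect of over 45% in size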; on activity change, negative = inhibition: top concentration of the series differs between compounds
Outline: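 HCT-116 (wild type), 1,500 cells/well, overnight; compound 2 hr 37C 5% CO2; HDAC-Glo I/II reagent 30 min RT; luminescence readout.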

[4] = qHTS assay to identify small molecule HDAC inhibitors - cell viability counter screen (AID 1259365); further: series mostly up to about 92 µM; nearly all actives have a fitted effect of over 50% in size
Outline: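 HCT-116 wild-type, overnight attachment; 2hr drug exposure, 37C; CellTiter-Glo luminescent ATP readout after 30min RT.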

[5] = qHTS assay to identify small molecule agonists of the sonic hedgehog signaling (Shh) pathway - cell viability counter screen (AID 1259366); further: nearly all actives have a fitted effect of over 50% in size
Outline: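 Compounds in DMSO were pin-transferred onto 3T3 Gli1-Luc cells that had settled 4hr; plates then stood 24hr at 37C and 5% CO2. One hour before the end, CellTiter-Fluor was added and fluorescence recorded.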

[6] = qHTS assay to identify small molecule agonists of the sonic hedgehog signaling (Shh) pathway (AID 1259368; calls by dose curve;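 further: NIH/3T3-derived 3T3Gli1-Luc cells carrying a stable Gli1-driven firefly luciferase reporter; series mostly up to about 92 µM; nearly all actives have a fitted effect of over 15% in size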)
Outline: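 Read-out: firefly luciferase luminescence from a Gli1 response element reporter stably integrated in NIH/3T3-derived 3T3Gli1-Luc cells, measured 30 min at room temperature after reagent addition. Compound exposure lasted 24 hr at 37 C, 5% CO2.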

[7] = qHTS assay to identify small molecule antagonists of the sonic hedgehog signaling (Shh) pathway (AID 1259369; calls by dose curve; further: nearly all actives have a fitted effect of over 45% in size; further: potency means the concentration at half of the fitted maximal effect)
Outline: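 Luminescence readout: firefly Luc under Gli1 response element in 3T3Gli1-Luc cells (NIH/3T3 clone). Antagonist mode, stimulation by conditioned medium; compound exposure 24hr at 37 C, 5% CO2.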

[8] = qHTS assay to identify small molecule agonists of the androgen receptor (AR) signaling pathway in the presence of an antagonist - cell viability counter screen (AID 1259379); further: nearly all actives have a fitted effect of over 25% in size; further: potency means the concentration at half of the fitted maximal effect;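 on activity change, negative = cytotoxicity: MDA-kb2 human breast cancer cells carrying an MMTV luciferase reporter; series mostly up to about 92 µM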
Outline: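 Viability counter screen: CellTiter-Fluor fluorescence, measured in the same wells as the luciferase read-out. MDA-kb2 cells, 3,000/well, with nilutamide at 3.0uM final and compounds at 15 concentrations, 16 hr at 37C, 0% CO2.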

[9] = qHTS assay to identify small molecule agonists of the estrogen receptor beta (ER-beta) signaling pathway - cell viability counter screen (AID 1259380); further: nearly all actives have a fitted effect of over 30% in size; further: potency means the concentration at half of the fitted maximal effect
Outline: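 Luminescence read-out (CellTiter-Glo, 30 min, room temp) taken in the same wells as the beta-lactamase reporter assay; ER-beta-UAS-bla HEK293T cells exposed to DMSO-dissolved compounds for 16 hr at 37C in 2% charcoal-stripped FBS medium.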

[10] = qHTS assay to identify small molecule antagonists of the estrogen receptor beta (ER-beta) signaling pathway - cell viability counter screen (AID 1259382);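 further: HEK293T cells carrying ER-beta-UAS-bla reporter stimulated with estradiol; series mostly up to about 92 µM; nearly all actives have a fitted effect of over 55% in size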
Outline: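 Luminescent ATP read-out (CellTiter-Glo, 30 min, RT) taken in the same wells as the bla reporter assay. HEK293T ER-beta-UAS-bla cells in 2% charcoal-stripped FBS were exposed to compounds with 1nM E2 for 16 hr at 37C.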

[11] = qHTS assay to identify small molecule agonists or antagonists of the thyroid stimulating hormone receptor (TSHR) signaling pathway - wild type cell line counter screen (AID 1259384; calls by dose curve)
Outline: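 Wild-type Hek293 cells, 800/well, 18 h at 37C, then compound with Ro20-1724 for 30 min RT. cAMP by HTRF (cAMP-d2/anti-cAMP cryptate), 1 h RT, fluorescence read. 15 concentrations, triplicates.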

[12] = target: Thyrotropin receptor (Homo sapiens) (UniProt P16473); assay: qHTS assay to identify small molecule antagonists of the thyroid stimulating hormone receptor (TSHR) signaling pathway (AID 1259385; calls by dose curve; further: nearly all actives have a fitted effect of over 20% in size; further: potency means the concentration at half of the fitted maximal effect)
Outline: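 TSHR-HEK293 cells (800/well) plated 18 h, then compounds with Ro20-1724 and TSH at 1.5 ng/mL final, 30 min at room temperature. cAMP quantified by HTRF (cAMP-d2/anti-cAMP-cryptate, 1 h); 15 concentrations in triplicate.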

[13] = qHTS assay to identify small molecule antagonists of the sonic hedgehog signaling (Shh) pathway - cell viability counter screen (AID 1259367); further: nearly all actives have a fitted effect of over 55% in size
Outline: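 Fluorescence read-out (CellTiter-Fluor, 1 hr at 37C) taken after 23 hr compound treatment of 3T3 Gli1-Luc cells stimulated with conditioned medium. Cells were seeded at 2,000 per well and pre-incubated 4 hr.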

[14] = target: Estrogen receptor beta (Homo sapiens) (UniProt Q92731); assay: qHTS assay to identify small molecule agonists of the estrogen receptor beta (ER-beta) signaling pathway (AID 1259377; active means well fitted activation curve with a large enough effect in the signal ratio in the repeat runs, not every such curve was filed as active; the % refers to the signal ratio)
Outline: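 qHTS in ER-beta-UAS-bla HEK293T cells: 6 hr settling, then 16 hr compound at 37C, then LiveBLAzer substrate 2 h at RT before fluorescence reading.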

[15] = target: Androgen receptor (Homo sapiens) (UniProt P10275); assay: qHTS assay to identify small molecule antagonists of the androgen receptor (AR) signaling pathway using the MDA cell line in the presence of 0.5 nM R1881 (AID 1259243); further: nearly all actives have a fitted effect of over 50% in size
Outline: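 MDA-kb2, MMTV-luc (AR/GR elements); 3,000 cells/well; cpd + 0.5 nM R1881 final; 16 hr 37C, 0% CO2; ONE-Glo 30 min RT; luminescence.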

[16] = target: Estrogen receptor (Homo sapiens) (UniProt P03372); assay: qHTS assay to identify small molecule antagonists of the estrogen receptor alpha (ER-alpha) signaling pathway using the BG1 cell line in the presence of 0.1 nM 17-beta-estradiol (AID 1259244); further: nearly all actives have a fitted effect of over 50% in size
Outline: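 Luminescence after ONE-Glo (30 min, room temperature) measured ERE-luciferase activity in VM7Luc4E2 cells treated 22 h with compound and 0.1 nM final 17beta-estradiol as stimulator.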

[17] = target: Androgen receptor (Homo sapiens) (UniProt P10275); assay: qHTS assay to identify small molecule agonists of the androgen receptor (AR) signaling pathway in the presence of an antagonist (AID 1259381; calls by dose curve; further: nearly all actives have a fitted effect of over 15% in size)
Outline: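 Luciferase read-out (ONE-Glo, 30min room temperature) in MDA-kb2 MMTV-reporter cells; agonist mode run in presence of AR antagonist nilutamide, 3.0uM final. Compounds tested as 15-point series, 16hr exposure at 37C, 0% CO2.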

[18] = target: Estrogen receptor (Homo sapiens) (UniProt P03372); assay: qHTS assay to identify small molecule agonists of the estrogen receptor alpha (ER-alpha) signaling pathway in the presence of an antagonist (AID 1259383; calls by dose curve; further: top concentration of the series differs between compounds; nearly all actives have a fitted effect of over 15% in size)
Outline: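 Luciferase luminescence (ONE-Glo, 30min at room temperature) measured in VM7Luc4E2 cells after 22hr compound exposure at 15 concentrations, with 10.0nM ICI-182,780 final present; cells express endogenous ER-alpha and carry four EREs upstream of luciferase.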

[19] = qHTS assay to identify small molecule phospholipidosis (PLD) inducers (AID 1259344; active means well fitted curve in the direction sought with a large enough effect; an effect the other way counts as inactive or inconclusive)
Outline: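 Read-out is LipidTOX Red fluorescence (ex 595/em 615) imaged in HepG2 cells after 24 h compound exposure at 37 C, with Hoechst nuclear counterstain (ex 352/em 461) allowing per-cell normalisation.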
On the % scale 0 is the no-effect control and ±100 the full control effect.

Chain of Androgen receptor (Homo sapiens) (P10275 whole entry, looked up): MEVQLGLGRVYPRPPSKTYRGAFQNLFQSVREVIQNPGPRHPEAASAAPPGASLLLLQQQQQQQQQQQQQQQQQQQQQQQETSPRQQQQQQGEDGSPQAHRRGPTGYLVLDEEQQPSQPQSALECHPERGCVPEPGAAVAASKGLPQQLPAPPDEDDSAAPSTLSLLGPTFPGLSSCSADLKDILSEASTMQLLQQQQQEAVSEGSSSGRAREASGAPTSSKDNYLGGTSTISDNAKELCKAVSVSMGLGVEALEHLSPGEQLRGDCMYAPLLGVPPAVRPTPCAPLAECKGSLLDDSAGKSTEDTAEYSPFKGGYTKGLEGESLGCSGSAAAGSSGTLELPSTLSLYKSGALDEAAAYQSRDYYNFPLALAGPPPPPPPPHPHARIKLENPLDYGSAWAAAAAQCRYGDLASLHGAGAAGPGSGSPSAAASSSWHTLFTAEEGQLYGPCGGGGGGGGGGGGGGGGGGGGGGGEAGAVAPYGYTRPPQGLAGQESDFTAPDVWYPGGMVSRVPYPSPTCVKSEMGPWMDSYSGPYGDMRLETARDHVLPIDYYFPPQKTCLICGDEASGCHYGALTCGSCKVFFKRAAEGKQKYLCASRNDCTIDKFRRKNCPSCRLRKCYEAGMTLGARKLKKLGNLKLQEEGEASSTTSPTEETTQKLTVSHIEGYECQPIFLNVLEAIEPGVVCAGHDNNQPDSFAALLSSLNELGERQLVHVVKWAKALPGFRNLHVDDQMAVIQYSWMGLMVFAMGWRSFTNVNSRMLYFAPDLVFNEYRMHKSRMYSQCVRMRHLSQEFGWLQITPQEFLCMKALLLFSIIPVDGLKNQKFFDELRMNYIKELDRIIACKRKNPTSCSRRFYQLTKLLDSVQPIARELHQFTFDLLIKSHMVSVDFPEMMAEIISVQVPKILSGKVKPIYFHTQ
Chain of Thyrotropin receptor (Homo sapiens) (P16473 whole entry, looked up): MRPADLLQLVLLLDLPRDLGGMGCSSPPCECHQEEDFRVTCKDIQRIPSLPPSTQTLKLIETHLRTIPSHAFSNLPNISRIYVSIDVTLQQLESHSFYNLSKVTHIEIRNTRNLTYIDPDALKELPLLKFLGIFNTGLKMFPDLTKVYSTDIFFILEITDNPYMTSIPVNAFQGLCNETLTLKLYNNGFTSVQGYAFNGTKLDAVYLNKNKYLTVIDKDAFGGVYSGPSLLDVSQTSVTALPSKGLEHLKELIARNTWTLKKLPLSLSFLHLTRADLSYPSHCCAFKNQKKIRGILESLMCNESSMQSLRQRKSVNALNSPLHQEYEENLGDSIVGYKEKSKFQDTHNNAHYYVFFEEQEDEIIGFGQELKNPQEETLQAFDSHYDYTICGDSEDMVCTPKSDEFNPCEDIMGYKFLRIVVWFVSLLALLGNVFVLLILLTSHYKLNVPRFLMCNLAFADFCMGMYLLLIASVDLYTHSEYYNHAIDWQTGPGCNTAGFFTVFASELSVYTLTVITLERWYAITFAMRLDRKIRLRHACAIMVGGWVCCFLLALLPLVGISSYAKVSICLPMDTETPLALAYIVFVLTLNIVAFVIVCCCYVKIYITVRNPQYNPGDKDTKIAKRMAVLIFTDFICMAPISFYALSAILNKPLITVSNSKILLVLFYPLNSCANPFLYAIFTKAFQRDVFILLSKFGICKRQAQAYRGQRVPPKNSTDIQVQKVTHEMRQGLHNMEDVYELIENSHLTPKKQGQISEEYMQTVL
Chain of Estrogen receptor (Homo sapiens) (P03372 whole entry, looked up): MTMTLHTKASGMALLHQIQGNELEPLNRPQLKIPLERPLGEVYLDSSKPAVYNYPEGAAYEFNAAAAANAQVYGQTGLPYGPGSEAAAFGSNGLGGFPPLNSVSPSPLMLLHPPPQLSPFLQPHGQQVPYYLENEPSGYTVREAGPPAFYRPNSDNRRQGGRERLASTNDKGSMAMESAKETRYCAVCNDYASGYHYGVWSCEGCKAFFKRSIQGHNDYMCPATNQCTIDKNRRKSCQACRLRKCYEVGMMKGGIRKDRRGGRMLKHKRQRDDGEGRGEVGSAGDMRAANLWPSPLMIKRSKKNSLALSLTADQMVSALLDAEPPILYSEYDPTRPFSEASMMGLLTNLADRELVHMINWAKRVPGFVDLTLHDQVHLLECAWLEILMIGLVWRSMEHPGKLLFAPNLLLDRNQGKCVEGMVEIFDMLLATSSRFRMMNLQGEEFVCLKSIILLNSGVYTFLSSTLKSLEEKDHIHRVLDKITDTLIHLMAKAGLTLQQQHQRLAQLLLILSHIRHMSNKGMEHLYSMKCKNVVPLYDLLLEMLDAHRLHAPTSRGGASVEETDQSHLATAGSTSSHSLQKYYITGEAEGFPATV
Chain of Estrogen receptor beta (Homo sapiens) (Q92731 whole entry, looked up): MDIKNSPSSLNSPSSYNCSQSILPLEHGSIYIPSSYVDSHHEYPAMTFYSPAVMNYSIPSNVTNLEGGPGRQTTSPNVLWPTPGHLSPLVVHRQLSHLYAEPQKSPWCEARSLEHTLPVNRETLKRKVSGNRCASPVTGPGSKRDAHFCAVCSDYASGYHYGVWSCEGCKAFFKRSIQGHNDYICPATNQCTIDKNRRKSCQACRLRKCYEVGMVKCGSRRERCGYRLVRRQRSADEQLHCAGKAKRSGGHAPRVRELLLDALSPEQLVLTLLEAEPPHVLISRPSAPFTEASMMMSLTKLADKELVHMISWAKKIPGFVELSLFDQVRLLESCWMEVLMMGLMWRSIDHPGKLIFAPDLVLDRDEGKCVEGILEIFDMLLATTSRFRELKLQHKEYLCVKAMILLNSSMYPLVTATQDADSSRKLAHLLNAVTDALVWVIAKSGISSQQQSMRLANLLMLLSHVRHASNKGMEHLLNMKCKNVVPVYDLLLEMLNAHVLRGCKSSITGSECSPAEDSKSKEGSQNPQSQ

CCOC(C(=O)OCCN(C)C)(c1ccccc1)c1ccccc1
inactive: Potency [1] | Potency [2] | Potency [3] | Potency [4] | Potency [5] | Potency [6] | Potency [7] | Potency [8] | Potency [9] | Potency [10] | outcome [11] | Potency [12]

Nc1ccccc1C(=O)OCCc1ccccc1
active: Potency [3] 9.73 µM and 3.86 µM | Potency [9] 9.73 µM and 7.7 µM
inactive: Potency [1] | Potency [2] | Potency [4] | Potency [5] | Potency [13] | Potency [7] | Potency [8] | Potency [12]

CC(C)(C#N)C(C)(C)C#N
inactive: Potency [1] | Potency [2] | Potency [3] | Potency [4] | Potency [13] | Potency [6] | Potency [14] | Potency [8] | Potency [9] | Potency [10] | outcome [11] | Potency [12]

CCOP(=O)(SC(C)CC)N1CCSC1=O (centres undefined)
inactive: Potency [1] | Potency [2] | Potency [3] | Potency [4] | Potency [5] | Potency [13] | Potency [6] | Potency [8] | Potency [9] | Potency [10] | outcome [11] | Potency [12]

CCCCCCCCCCCCN=C(N)N
active: Potency [7] 671 nM
inactive: activity change, negative = cytotoxicity [1] 2.27% [at 3.27 µM] | viability change, negative = cytotoxic [2] -1.29% [at 3.26 µM] | activity change, negative = inhibition [3] 5.66% [at 3.27 µM] | activity change, negative = cytotoxicity [4] -3.51% [at 3.27 µM] | viability change, negative = cytotoxic [5] 23.3% [at 3.27 µM] | viability change, negative = cytotoxic [13] 1.35% [at 3.27 µM] | activity change [6] 0.488% [at 3.27 µM, hits give high values] | activity change, negative = cytotoxicity [8] -9.57% [at 3.27 µM] | activity change, negative = cytotoxicity [10] -18.7% [at 3.27 µM] | cAMP activity change [11] 1.76% [at 3.27 µM] | activity change, negative = inhibition [12] 0.876% [at 3.27 µM]

C#CC(O)(C=CCl)CC (centres undefined)
inactive: Potency [1] | Potency [15] | Potency [16] | Potency [3] | Potency [4] | Potency [5] | Potency [13] | Potency [6] | Potency [8] | Potency [9] | Potency [17] | Potency [10] | Potency [18] | Potency [12]

O=[N+]([O-])/C=C/c1ccccc1
inactive: Potency [1] | Potency [3] | Potency [13] | Potency [6] | Potency [10] | outcome [11]
active: Potency [8] 44 µM and 68.6 µM | Potency [12] 27.8 µM and 21.7 µM

Cc1cccc(C)c1NC1=NCCCS1
inactive: Potency [1] | Potency [16] | outcome [19] | Potency [3] | Potency [4] | Potency [5] | Potency [13] | Potency [6] | Potency [7] | Potency [8] | Potency [9] | Potency [10] | Potency [18] | outcome [11] | Potency [12]

O=C(N[C@H]1CN2CCC1CC2)c1ccc2c(c1)OCCO2
inactive: Potency [1] | Potency [15] | Potency [3] | Potency [4] | Potency [13] | Potency [6] | Potency [7] | Potency [14] | Potency [8] | Potency [9] | Potency [17] | Potency [10] | outcome [11] | Potency [12]
